Measurements from PubChem BioAssay AID651739 (Broad Institute, 2012).
Hit rate of the full screen: of about 5,600 compounds, about 4,100 (73%) were called active. About 4% were inconclusive and are not listed. So high a share suggests a set chosen from earlier hits. Not all results are given here. A number with no mark means an inactive call.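 Rule for the calls: active = mean replicate inhibition above about 95% and at least 55% of replicates individually reaching it (limit read from the data); inconclusive = only one of the two criteria is met; inactive = neither criterion is met.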

assay: T. cruzi intracellular proliferation inhibitors, confirmation, cell-based, NIH3T3 host, beta-gal parasite, luminescence, cherry-pick (AID 651739); conditions: T. cruzi beta-gal in NIH3T3, GalScreen luminescence, 90 h; at 8.35 µM; stronger effect = higher value

SMILES | inhibition
Cc1ccc(S(=O)(=O)N(C)C[C@@H]2OCCCC[C@@H](C)Oc3ccc(NS(=O)(=O)c4ccc(F)cc4)cc3C(=O)N([C@H](C)CO)C[C@H]2C)cc1 | 97.7% (active)
COc1ccc(S(=O)(=O)N2CCCCN3[C@H](C2)[C@H](c2ccc(C#CCC(C)C)cc2)[C@@H]3CO)cc1 | 98.1% (active)
CNC[C@H]1OCCCC[C@@H](C)Oc2ccc(NS(C)(=O)=O)cc2C(=O)N([C@H](C)CO)C[C@H]1C | -10.3%
C[C@H](CO)N1C[C@H](C)[C@@H](CN(C)Cc2ccc(C(F)(F)F)cc2)OCCCC[C@H](C)Oc2ccc(NC(=O)C3CCCCC3)cc2C1=O | 98.1% (active)
CC(C)CC#Cc1cnc2c(c1)C(=O)N([C@@H](C)CO)C[C@@H](C)[C@H](CN(C)C(=O)Cc1ccncc1)O2 | 76.3%
C[C@@H]1CN([C@H](C)CO)S(=O)(=O)c2ccc(C#CC3CCCC3)cc2O[C@@H]1CN(C)C(=O)Cc1ccncc1 | 92.6%
O=S(=O)(c1ccccc1)N1CC[C@@H]2[C@@H](CO)Nc3ccc(-c4ccccc4F)cc3[C@@H]21 | 103% (active)
COc1cccc(S(=O)(=O)N2CCCCN3[C@H](C2)[C@H](c2ccc(C#CC(C)C)cc2)[C@@H]3CO)c1 | 102% (active)
COc1ccccc1C#Cc1ccc([C@@H]2[C@H](CO)N3CCCCN(C(=O)C4CC4)C[C@@H]23)cc1 | 103% (active)
C[C@@H]1CN([C@@H](C)CO)C(=O)CCCn2cc(nn2)CO[C@@H]1CN(C)S(=O)(=O)c1ccccc1F | -12.9%
C[C@H]1CCCCO[C@@H](CN(C)C(=O)NC2CCCCC2)[C@@H](C)CN([C@@H](C)CO)C(=O)c2cc(NS(=O)(=O)c3ccc(Cl)cc3)ccc2O1 | 103% (active)
CC(=O)N(C)C[C@H]1Oc2cc(C#CCN(C)C)ccc2S(=O)(=O)N([C@@H](C)CO)C[C@@H]1C | 95.7% (active)
N#Cc1cccc(-c2ccc([C@H]3[C@H](CO)N4CCCCN(C(=O)Nc5cccc(F)c5)C[C@@H]34)cc2)c1 | 94.2%
C[C@@H]1CCCCO[C@@H](CN(C)C(=O)Nc2ccc(F)cc2)[C@H](C)CN([C@H](C)CO)C(=O)c2cc(NC(=O)Nc3cccc4ccccc34)ccc2O1 | 114% (active)
Cc1ccc(S(=O)(=O)Nc2ccc3c(c2)C(=O)N([C@@H](C)CO)C[C@@H](C)[C@H](CN(C)C(=O)Nc2cccc4ccccc24)OCCCC[C@H](C)O3)cc1 | 97.1% (active)
O=C(C[C@H]1CC[C@@H]2[C@H](COC[C@H](O)CN2Cc2ccc(Oc3ccccc3)cc2)O1)N1CCN(c2ccccc2)CC1 | 101% (active)
C[C@H](CO)N1C[C@H](C)[C@H](CN(C)Cc2cccnc2)Oc2cc(C#CC3CCCC3)ccc2S1(=O)=O | 108% (active)
CCCC#Cc1ccc([C@@H]2[C@@H](C#N)N(C(=O)C3CCCC3)[C@@H]2CO)cc1 | 107% (active)
C[C@H](CO)N1C[C@H](C)[C@@H](CN(C)Cc2ccncc2)Oc2cc(Br)ccc2S1(=O)=O | 95.7% (active)
O=C(NCc1ccccn1)[C@@H]1[C@@H](CO)[C@@H]2Cn3c(ccc(/C=C/c4ccccc4)c3=O)[C@H]1N2CC1CC1 | 66.3%

SMILES | inhibition
CN1C(=O)c2cc(NC(=O)c3cnccn3)ccc2OC[C@@H]2O[C@@H](CC(=O)N[C@H]3CCN(Cc4ccccc4)C3)CC[C@H]21 | 71.5%
C[C@@H]1CN([C@@H](C)CO)C(=O)c2cc(C#CC3CCCCC3)cnc2O[C@H]1CN(C)S(=O)(=O)c1ccccc1 | 107% (active)
C[C@H](CO)N1C[C@H](C)[C@H](CN(C)Cc2ccc(C(F)(F)F)cc2)Oc2ccc(NS(=O)(=O)c3ccc(Cl)cc3)cc2C1=O | 106% (active)
CC(C)NC(=O)Nc1ccc2c(c1)C(=O)N([C@@H](C)CO)C[C@H](C)[C@H](CN(C)S(=O)(=O)c1ccc(Cl)cc1)OCCCC[C@H](C)O2 | 104% (active)
C[C@@H]1CCCCO[C@@H](CN(C)Cc2ccccc2)[C@H](C)CN([C@H](C)CO)C(=O)c2cc(NC(=O)Nc3cccc4ccccc34)ccc2O1 | 96.4% (active)
Cc1ccc(S(=O)(=O)Nc2ccc3c(c2)C(=O)N([C@H](C)CO)C[C@H](C)[C@H](CN(C)Cc2ccc(Cl)c(Cl)c2)O3)cc1 | 102% (active)
C[C@@H]1CN([C@@H](C)CO)C(=O)c2cc(NC(=O)Nc3cccc4ccccc34)ccc2O[C@H]1CN(C)Cc1ccc(Cl)c(Cl)c1 | 97.9% (active)
C[C@@H]1CN([C@H](C)CO)S(=O)(=O)c2ccc(-c3cccc(C#N)c3)cc2O[C@@H]1CN(C)C(=O)Nc1ccccc1F | 86.6%
C[C@@H]1CCCCO[C@H](CN(C)S(=O)(=O)c2cccs2)[C@H](C)CN([C@H](C)CO)C(=O)c2cc(NS(=O)(=O)c3ccc(F)cc3)ccc2O1 | 109% (active)
C[C@@H](O)C#Cc1ccc([C@@H]2[C@H](CO)N3CCCCN(S(=O)(=O)c4ccccc4)C[C@@H]23)cc1 | 62.6%
C[C@@H]1CN([C@H](C)CO)C(=O)c2cc(NC(=O)Nc3ccc(F)cc3)ccc2O[C@@H](C)CCCCO[C@H]1CN(C)Cc1ccc(Cl)c(Cl)c1 | 98.3% (active)
C[C@H]1CN([C@@H](C)CO)S(=O)(=O)c2ccc(C3=CCCC3)cc2O[C@@H]1CN(C)Cc1ccccc1 | 96.5% (active)
CC(C)CC#Cc1ccc2c(c1)O[C@H](CN(C)Cc1cccnc1)[C@H](C)CN([C@@H](C)CO)S2(=O)=O | 98.7% (active)
C[C@@H]1CCCCO[C@H](CN(C)S(=O)(=O)c2ccc(Cl)cc2)[C@H](C)CN([C@@H](C)CO)C(=O)c2cc(NS(=O)(=O)c3cccs3)ccc2O1 | 105% (active)
CC(C)NC(=O)N1[C@H](C#N)[C@H](c2ccc(C#CC3CCCCC3)cc2)[C@H]1CO | 105% (active)
COCC#Cc1ccc([C@@H]2[C@H](CO)N3CCCCN(C(=O)CN(C)C)C[C@@H]23)cc1 | 57.7%
C[C@H](CO)N1C[C@H](C)[C@H](CN(C)C(=O)C2CCCCC2)Oc2ncc(C#Cc3cccc(F)c3)cc2C1=O | 102% (active)
COc1cccc(S(=O)(=O)N2C[C@@H](O)COC[C@@H]3O[C@H](CC(=O)Nc4ccccc4)CC[C@H]32)c1 | 62.3%
CC(=O)NC[C@@H]1[C@@H](c2ccc(-c3ccccc3F)cc2)[C@@H](CO)N1C(=O)C1CC1 | 15.9%
O=C(NCC1CCCCC1)[C@H]1[C@H](CO)[C@H]2Cn3c(cccc3=O)[C@H]2N1C(=O)CC1CC1 | 43%

SMILES | inhibition
COc1ccc(-c2ccc([C@H]3[C@H]4CN(C(=O)c5ccc6c(c5)OCO6)CCCCN4[C@H]3CO)cc2)cc1 | 106% (active)
C[C@H](CO)N1C[C@H](C)[C@H](CN(C)Cc2ccc(C(F)(F)F)cc2)OCCCC[C@H](C)Oc2ccc(NS(=O)(=O)c3ccc(Cl)cc3)cc2C1=O | 91.8%
O=S(=O)(c1ccccc1)N1CC[C@@H]2[C@H]1c1cc(C#Cc3cccc(F)c3)ccc1N[C@@H]2CO | 97.6% (active)
C[C@@H]1CN([C@H](C)CO)C(=O)c2cc(C#Cc3ccccn3)cnc2O[C@H]1CN(C)Cc1ccccc1 | 102% (active)
Cc1ccc(-c2cnc3c(c2)C(=O)N([C@@H](C)CO)C[C@@H](C)[C@H](CN(C)Cc2ccccc2F)O3)cc1 | 102% (active)
C[C@@H]1CN([C@@H](C)CO)S(=O)(=O)c2ccc(/C=C/c3ccccc3)cc2O[C@H]1CN(C)Cc1ccccc1 | 98.5% (active)
COc1ccc(CN(C)C[C@H]2OCCCC[C@H](C)Oc3ccc(NC(=O)Nc4ccc5c(c4)OCO5)cc3C(=O)N([C@H](C)CO)C[C@@H]2C)cc1 | 100% (active)
O=C(c1ccc(F)cc1)N1CCCCN2[C@H](C1)[C@@H](c1ccc(C#CC3(O)CCCC3)cc1)[C@@H]2CO | 45.9%
C/C=C/c1ccc([C@H]2[C@@H](CNC(C)C)N(c3nc(CC)cs3)[C@H]2CO)cc1 | 101% (active)
COc1ccc(S(=O)(=O)N2CCCCN3[C@H](CO)[C@@H](c4ccc(C#CC(C)C)cc4)[C@H]3C2)cc1 | 109% (active)
CN1C(=O)c2cc(NC(=O)c3cnccn3)ccc2OC[C@@H]2O[C@H](CC(=O)N[C@@H]3CCN(Cc4ccccc4)C3)CC[C@@H]21 | 99.8% (active)
O=C(Nc1cccc(F)c1)N1CCCCN2[C@H](CO)[C@H](c3ccc(C#CC4CC4)cc3)[C@@H]2C1 | 109% (active)
COc1ccccc1-c1ccc2c(c1)O[C@@H](CN(C)C)[C@H](C)CN([C@H](C)CO)S2(=O)=O | 22.8%
COc1ccc(NC(=O)N(C)C[C@H]2OCCCC[C@H](C)Oc3ccc(NC(=O)Nc4ccc(C(F)(F)F)cc4)cc3C(=O)N([C@@H](C)CO)C[C@@H]2C)cc1 | 103% (active)
CCCC#Cc1ccc2c(c1)O[C@H](CN(C)C(=O)CC)[C@@H](C)CN([C@H](C)CO)S2(=O)=O | 99.3% (active)
OC[C@@H]1[C@H](c2ccc(C#CC3(O)CCCC3)cc2)[C@H]2CN(Cc3cncnc3)CCCCN12 | 99.2% (active)
CN(C)CC#Cc1ccc([C@H]2[C@H]3CN(S(=O)(=O)c4ccccc4F)CCCCN3[C@H]2CO)cc1 | 83.2%
O=S(=O)(Cc1ccccc1)N1CCCCN2[C@@H](CO)[C@H](c3ccc(-c4ccccc4)cc3)[C@@H]2C1 | 97.9% (active)
O=S(=O)(c1ccccc1)N1CC[C@@H]2[C@@H](CO)Nc3ccc(C#Cc4cccc(F)c4)cc3[C@@H]21 | 100% (active)
N#C[C@@H]1[C@@H](c2ccc(C#Cc3cccc(F)c3)cc2)[C@@H](CO)N1C(=O)C1CCC1 | 104% (active)
